PubChem BioAssay AID624414 (National Center for Advancing Translational Sciences (NCATS), 2012)
The campaign covered roughly 410,000 compounds. About 480 (0.12%) were called active. For the sample, actives were picked, then their nearest neighbours and some compounds at random. Values without a mark were called inactive. Cut-off read from the data, not from the text of the source: active = activation above about 50%; inconclusive = mostly about 30% to 49%; inactive = weaker than that.

The compounds below were run against Mucolipin-1 (Homo sapiens) (UniProt Q9GZU1) (assay: qHTS for Agonists of the Human Mucolipin Transient Receptor Potential 1 (TRPML1)). Conditions: TRPML1-expressing cells, Ca2+ dye fluorescence, FDSS; stronger effect = higher value.
Sequence of Mucolipin-1 (Homo sapiens) (Q9GZU1 whole entry, looked up): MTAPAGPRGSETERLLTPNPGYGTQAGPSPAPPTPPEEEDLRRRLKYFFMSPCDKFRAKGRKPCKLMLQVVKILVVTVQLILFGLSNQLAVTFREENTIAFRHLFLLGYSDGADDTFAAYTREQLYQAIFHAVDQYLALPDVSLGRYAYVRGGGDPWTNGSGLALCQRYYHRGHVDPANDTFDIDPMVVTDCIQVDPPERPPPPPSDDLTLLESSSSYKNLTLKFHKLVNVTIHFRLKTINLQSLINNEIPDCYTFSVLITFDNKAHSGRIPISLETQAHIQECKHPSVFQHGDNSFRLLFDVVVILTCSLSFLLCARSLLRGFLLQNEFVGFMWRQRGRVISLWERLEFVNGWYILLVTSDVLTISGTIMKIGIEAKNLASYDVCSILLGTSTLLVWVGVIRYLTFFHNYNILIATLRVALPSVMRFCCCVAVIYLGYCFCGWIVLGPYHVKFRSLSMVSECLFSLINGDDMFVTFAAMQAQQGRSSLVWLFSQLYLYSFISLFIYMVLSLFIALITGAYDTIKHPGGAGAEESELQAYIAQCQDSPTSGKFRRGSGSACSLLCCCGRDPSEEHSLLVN
Outline: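 Tet-induced TRPML1-DL cells, 1,500 per well, cultured overnight, were loaded with a no-wash Ca2+ dye for 45–90 min. Calcium fluorescence was recorded on the FDSS for 110 s after compound addition, before the EC80 agonist (4 uM 54-4) was added.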
Note: 0% is about no effect.

**Q.** Which activation does the source give for `C=CCCN(C(Cc1ccccc1)C(=O)OC)S(=O)(=O)c1cc(Br)ccc1Br` (stereo unspecified) here?
**A.** The activation was 2.52%.

**Q.** `CCOc1ccc(/C=C(\C#N)c2nc3ccccc3c(=O)[nH]2)cc1OC` was tested. Which activation did it give?
**A.** The activation was 1.09%.

**Q.** For `Cc1cc(C)cc(NC(=O)N(C)Cc2ccccc2)c1`, which activation is on record?
**A.** The activation was 0.932%.

**Q.** How did the activation turn out when `CCOC(=O)CC1C(=O)NCCN1c1nc2c(C)cccn2c(=O)c1/C=C1\SC(=S)N(C(C)CC)C1=O` (stereo unspecified) was run?
**A.** The activation was 71% (active).

**Q.** With `O=C(/C=C(O)/C=C/c1ccc(O)cc1)/C=C/c1ccc(O)cc1` as the compound, how does the activation read?
**A.** The activation was 80.8% (active).

**Q.** How did the activation turn out when `O=C(Cc1ccc(Cl)cc1)Nc1ccc2nn(-c3ccc(Cl)cc3)nc2c1` was run?
**A.** Its activation is -0.688%.

**Q.** With `COc1ccc(NC(=O)c2sc3nc(C)nc(N4CCN(c5ccccn5)CC4)c3c2C)c(OC)c1` as the compound, how does the activation read?
**A.** The activation was 105% (active).

**Q.** `COc1cccc(-c2nnc3n(CCc4ccccc4)c(=O)c4ccccc4n23)c1O` was tested. Which activation did it give?
**A.** Its activation is 1.15%.

**Q.** With `CCOC(=O)CNC(=O)c1cc2c(=O)n3cccc(C)c3nc2s1` as the compound, how does the activation read?
**A.** Its activation is 0.461%.

**Q.** For `COc1cc(OC)c(NC(=O)Cc2ccc(-n3c(C)nc4cccnc43)cc2)cc1Cl`, which activation is on record?
**A.** The activation was 2.46%.

**Q.** Which activation does the source give for `Cc1ccc(C=O)cc1Cl` here?
**A.** Its activation is -0.475%.

**Q.** With `CCOc1cc2[nH]c(=O)n(Cc3ccc(C(=O)NCCN(CC)CC)cc3)c(=O)c2cc1OCC` as the compound, how does the activation read?
**A.** The activation was -0.328%.

**Q.** With `C=CCNC(=O)c1ccc2nc(-c3ccco3)c(-c3ccco3)nc2c1` as the compound, how does the activation read?
**A.** Its activation is -0.254%.

**Q.** How did the activation turn out when `COCCn1c(N)c(NCc2ccccc2)c(=O)[nH]c1=O` was run?
**A.** The activation was 1.47%.

**Q.** `CCOc1ccccc1NC(=O)Cn1nnc(C(=O)Nc2ccc(C)c(C)c2)c1N` was tested. Which activation did it give?
**A.** The activation was 1.55%.

**Q.** With `Cc1[nH]c2ccccc2c1C(=O)C(=O)N(C)c1ccccc1` as the compound, how does the activation read?
**A.** The activation was -0.513%.

**Q.** With `CCC(=O)Nc1ccc(C)cc1-c1nc2ccccc2n(Cc2ccccc2)c1=O` as the compound, how does the activation read?
**A.** The activation was 0.405%.

**Q.** With `COc1ccc(NC(=O)C2CCCN(S(=O)(=O)c3cccc4nonc34)C2)cc1Cl` (stereo unspecified) as the compound, how does the activation read?
**A.** Its activation is 0.791%.

**Q.** `CCCOc1ccc(C2c3c(-c4ccccc4O)n[nH]c3C(=O)N2Cc2cccnc2)cc1` (stereo unspecified) was tested. Which activation did it give?
**A.** Its activation is 1.02%.

**Q.** For `Cc1nn(CC(=O)O)c(=O)c2cc3cc(F)ccc3n12`, which activation is on record?
**A.** Its activation is -0.613%.

**Q.** With `O=C(Nc1ccccc1C(F)(F)F)c1nc(S(=O)(=O)Cc2ccccc2F)ncc1Cl` as the compound, how does the activation read?
**A.** The activation was 0.0634%.
